SMILES strings stand for the structures.

This experiment concerns the target AMP-activated protein kinase, AMPK (Homo sapiens) (UniProt P54646+O43741+P54619+Q9UGJ0+Q9Y478+Q13131+Q9UGI9). In words: AMP-dependent Kinase enzyme assay. An in vitro enzyme assay that detects ADP turnover that is directly proportional to AMPK activity. This uses naive AMPK that is activated during the assay with MK-8722. It is filed as functional. Details: scale not given: direction of the effect not stated beside the values. Conditions: 30 µM.
On to `O=C1CCCCN1CCc1nc(C2(c3ccc(F)cc3)CCOC2)no1` (centres undefined), for which the Percent Effect is 0.752%.

As to `C[S+]([O-])CCNC(=O)N1CCN(c2cc(F)ccc2F)CC1` (centres undefined), the Percent Effect is 2.94%.

For `O=C(Nc1ccncc1)NC1CCN(c2ccccc2OC(F)F)C1` (centres undefined), the Percent Effect was -0.97%.

For `CC(C)CCN(C(=O)Nc1cccc(C(=O)N(C)C)c1)C1CC1`, the Percent Effect is -4.54%.

With `Cc1cccc(C(=O)Nc2c(C(N)=O)n[nH]c2C)c1C`, the Percent Effect is -0.641%.

Take `CCc1nc(C)c(C(=O)N[C@@H]2c3ccccc3C[C@@H]2O)o1`: the Percent Effect is 15.9%.

As to `CC(NS(N)(=O)=O)c1ccc(OCc2ccc(F)cc2)cc1` (centres undefined), the Percent Effect was 3.51%.

Take `CN(C)C(=O)CN1CCC(c2c(C(N)=O)sc3ncccc23)C1` (centres undefined): the Percent Effect worked out at 14.7%.

For `COc1cccc(-c2nc(CNCCc3cccnc3)cs2)c1`, the Percent Effect was -3.62%.

In the case of `CCCC1(CO)CCCN(C(=O)CN2CCN(CC)CC2)C1` (centres undefined), the Percent Effect was -3.5%.

As to `Cc1noc(C)c1CCCNC(=O)Nc1ccc2c(c1)COC2`, the Percent Effect stood at 16.7%.

As to `Cn1cc(CN2CCCC(O)C2)c(-c2ccccc2F)n1` (centres undefined), the Percent Effect came to 5.23%.

Regarding `CN(C)CCN(Cc1ccc(F)cc1)C(=O)c1ccn(C)c(=O)c1`, the Percent Effect came out at 9.83%.

For the molecule `Cc1nc(C)c(C(=O)N2CCCc3c(F)ccc(F)c32)o1`, the Percent Effect was -2.55%.

Regarding `CCn1c(C2CCN(C(=O)c3ccc4cc[nH]c4c3)CC2)n[nH]c1=O`, the Percent Effect was -10.8%.

As for `Cc1nnc2n1CCN(C(=O)C(C)Oc1ccc(C#N)cc1)C2` (centres undefined), the Percent Effect is 13%.

On to `O=C(NCC(O)c1cccc(F)c1)C1CCN(C(=O)C2CCC2)CC1` (centres undefined), for which the Percent Effect was -3.62%.

Consider `C[C@@H]1CN(c2ccc(Cl)cn2)C[C@]1(C)O`, for which the Percent Effect was -1.99%.

For `CC(C)N1CCC(NC(=O)c2cn(-c3ccc(F)cc3)nn2)C1` (centres undefined), the Percent Effect was -3.78%.

For the origin of these results see ChEMBL document CHEMBL3988442, “University of Dundee, Small-Polar-MMV Screening Library” (2021).
